The structures appear in SMILES notation. About 1,400 (93%) of roughly 1,500 compounds were called active. No stated cut-off is given here; in the data, active means inhibition above about 9.5%; inactive means the rest. The set was probably picked from earlier hits. A selection follows.

The test is described as follows: binders of control antibody PGV04, counter-screen for PG9 antibody binder project, biochemical, TR-FRET, distinct HIV envelope site (AID 651604). Conditions: TR-FRET PGV04 antibody-gp120 binding, at 6.7 µM, hits give high values. A general note: A counterscreen serves to expose hits that act by an unwanted route or on another target.
In the case of `CCN(CC)C(=O)c1ccc(NC(=O)c2sccc2-c2ccccc2)cc1`, the inhibition was 25.4% (active).
Turning to `N#CC1=C(N)Oc2c(c(=O)oc3ccccc23)C1c1ccccc1OC(=O)c1cccs1` (configuration not stated), the inhibition is 28% (active).

A word on the inhibition: it is the percentage by which the read-out fell short of the control.

These data come from PubChem BioAssay AID651604 (The Scripps Research Institute Molecular Screening Center, 2012).
